High-throughput results (PubChem BioAssay)
This is a sample that favours compounds with a hit; in the whole collection about 19% have one here.
IL-1B inflam inh = inflammasome signaling inhibition, IL-1 beta readout; THP-1 LPS/ATP IL-1B secretion, AlphaLISA, 16 h; stronger effect = lower value; activity change, % at 57.5 µM; hit rate 4.7% among 360,000; in the data active = activity change below about -50%; inconclusive = mostly about -30% to -49%; note: % is set by controls: 0 for no effect and ±100 for the full control effect
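THP-1 cells pretreated 1 hr with compounds (up to 57.5 uM final), then stimulated with LPS (250 ng/mL final) plus ATP (1.25 mM final); secreted IL-1B measured by AlphaLISA after 16 hr, decreased signal indicating inhibition.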
MCF10A rerep = DNA re-replication induction in MCF 10a cells | Potency, µM (series often up to 46.1 µM), inactives show at the highest dose activity, positive = re-replication, actives largely listed as activators | MCF 10A DNA re-replication, Hoechst nuclear intensity, 48 h | AID 624296 | hit rate 2.9% among 350,000; note: potency is the fitted concentration of half-maximal effect; % of control where 0% means no effect; nearly all actives have a fitted effect of over 50% in size
BCR signal inh = inhibitors of chronic active B-cell receptor signaling; hit rate 0.05% among 340,000; ABC-DLBCL IkBa-CBG/CBR reporter, luminescence ratio, 4 h; Potency, µM (series often up to 46.1 µM), for the others: at the top dose activity change, negative = inhibition, most hits filed as inhibitors; active = well fitted inhibition curve with a large enough effect in the signal ratio, with a control signal flat, not every such curve was filed as active; inconclusive = small, poorly fitted or top-dose-only effect, or effect the other way, or a change in a side signal; the % refers to the signal ratio;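 note: potency is the fitted concentration of half-maximal effect; plate controls were basal doxycycline-induced cells for no effect and cells given 10 µM MG132 for full effect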
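TMD8 ABC-DLBCL cells carrying doxycycline-inducible green luciferase fused to IkappaBalpha plus unfused red luciferase were exposed to compounds (up to 46 uM) for 4 hrs at 37C. Activity came from the overlap-corrected green/red luminescence ratio.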
DT40 TDP1 no CPT = qHTS for Inhibitors of human tyrosyl-DNA phosphodiesterase 1 (TDP1): qHTS in cells in absence of CPT; DT40 Tdp1-/- hTDP1 cells, no CPT, ATP luminescence, 48 h; hit rate 15% among 420,000; Potency, µM (highest dose often 46.2 µM), inactives show top-dose activity change, negative = growth inhibition, most hits filed as inhibitors; AID 686978, 2013; note: potency is the fitted concentration of half-maximal effect; % is set by controls: 0 for no effect and ±100 for the full control effect; nearly all actives have a fitted effect of over 55% in size
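Compound effects on proliferation are scored in DT40 Tdp1-/-;hTDP1 cells in the absence of CPT. ATP levels (CellTiter-Glo luminescence) are recorded after a ≥48 hr, 37 °C incubation.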
TDP1 cell CPT = growth inhibition of DT40 Tdp1-/-;hTDP1 cells with camptothecin (screen for TDP1 inhibitors); chicken DT40 Tdp1-/-;hTDP1 cells + 20 nM CPT, ATP luminescence, 48 h; Potency, µM (series often up to 46.2 µM), inactives show top-dose activity change, negative = growth inhibition, actives largely listed as inhibitors; hit rate 12% among 420,000; AID 686979; note: potency is the fitted concentration of half-maximal effect; % is set by controls: 0 for no effect and ±100 for the full control effect; nearly all actives have a fitted effect of over 55% in size
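Chicken DT40 Tdp1-/- cells stably complemented with human TDP1 were seeded at 400 cells/well in medium containing 20 nM camptothecin, exposed to pin-transferred compounds, and grown at 37 °C for at least 48 hr. Viability was read as ATP luminescence.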
SW480 rereplic = induces DNA re-replication in SW480 colon adenocarcinoma cells | SW480 DNA re-replication, Hoechst DNA content imaging, 48 h | Potency, µM (doses to about 46.1 µM), without a hit: top-dose re-replication activation, actives largely listed as activators | hit rate 1.8% among 340,000; note: potency is the fitted concentration of half-maximal effect; % of control where 0% means no effect; nearly all actives have a fitted effect of over 55% in size
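Cells (250 per well) received 23 nL compound or DMSO by pin tool and were kept 48 hr at 37 C, 5% CO2. Nuclei were then stained with Hoechst for 40 min and scanned for DNA content.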
* marks the source's active call; other numbers are inactive results; ? = inconclusive; nt = no result shown; [ ] = dose if it differs, or a comment. Unless noted, calls come from the whole dose curve; as a rule, active = well fitted curve in the direction sought with a large enough effect; inconclusive = small, poorly fitted or top-dose-only effect, or another doubt; inactive = no such curve, though single readings can be large; an effect the other way counts as inactive or inconclusive.

SMILES	IL-1B inflam inh	MCF10A rerep	BCR signal inh	DT40 TDP1 no CPT	TDP1 cell CPT	SW480 rereplic
COc1cc(NC(=O)CC2C(=O)N(c3cccc(C)c3)C(=O)N2Cc2ccco2)cc(OC)c1 (configuration not stated)	nt	nt	nt	23µM*	?	nt
Cn1c(SCC(=O)c2ccc3c(c2)Cc2ccccc2-3)nnc1-c1cccc(N)c1	-5	18%	6%	?	?	2%
NCCCC[C@H]1CN=C(N)N1CCC12CC3CC(CC(C3)C1)C2	-55*	3%	-1%	?	?	-30%[9.22 µM]
CCOC(=O)[C@@H]1[C@H]2COc3ccccc3[C@@H]2N2C(=O)N(c3cccc(F)c3)C(=O)[C@@]12C	29	9%	1%	-29%	3%	0%
CSc1nc2ccccc2n1CC(=O)Nc1ccccc1	17	9%	-1%	18µM*	5.2µM*	16%
CCOC(=O)c1c(Oc2ccc(C(C)=O)cc2)nnc(-c2ccccc2)c1-c1ccccc1	nt	nt	nt	26µM*	21µM*	nt
O=C(Cn1c2c(c(-c3ccccc3Cl)cc1=O)CCC2)NCCCN1CCOCC1	?	12%	3%	-25%	?	-6%
COc1ccccc1N1CCN(c2cc(C)nc3nc(-c4ccc(Cl)cc4)nn23)CC1	nt	nt	nt	?	-19%	nt
c1csc(CNc2ncnc3ccc(-c4ccoc4)cc23)c1	nt	3%	?	-25%	?	-5%
Cc1ccc(C)c(N=Nc2nc3ccccc3n2C)c1	-80*	?	?	3.5µM*	5.8µM*	?
COc1ccccc1NC(=O)c1ccc(CSc2ccccc2)o1	0	8%	1%	-19%	?	22%
COc1ccc(S(=O)(=O)N(C)c2ccc(C(=O)NCC3CCCO3)cc2)cc1OC (configuration not stated)	13	?	-2%	-5%	-5%	-4%
Cn1c(=O)c([N+](=O)[O-])c(NCc2ccc3c(c2)OCO3)c2ccccc21	39	5%	?	-23%	3%	-2%
Cc1cc(C)cc(OCC(=O)Nc2ccc(S(=O)(=O)Nc3onc(C)c3C)cc2)c1	nt	nt	nt	-8%	2%	nt
CN(Cc1ccc(F)cc1)S(=O)(=O)c1nnc(NC(=O)c2ccccc2Br)s1	-16	2%	19%	?	?	-4%
CN1CCN(c2ncc3nc(-c4cc(F)cc(F)c4)c(=O)n(C4CC4)c3n2)CC1	nt	nt	nt	-18%	?	nt
CC(C)Oc1cccc(NC(=O)C2(C)CCN2C(C)C)c1 (configuration not stated)	11	nt	nt	?	?	nt
COc1ccc(S(=O)(=O)N2CCN(C(=O)CCSc3ccccc3)CC2)cc1	-4	2%	0%	?	12µM*	-7%
O=C1CCCC2=C1C(c1ccco1)Nc1ccc(C(=O)c3ccccc3)cc1N2 (configuration not stated)	0	?	0%	12µM*	15µM*	?
O=C(CCCc1nc(-c2ccccc2Cl)no1)N1CCOCC1	-3	0%	12%	-2%	-9%	-13%
CC(C)COC(=O)c1cccc2c1-c1ccccc1/C2=N\O	7	18µM*	?	-19%	-15%	1%
COc1ccccc1/C=N\Nc1ccccc1[N+](=O)[O-]	6	-1%	?	-18%	-4%	-1%
CC1(Oc2ccc(-n3ccnc3)cc2)CCN(Cc2cccn2-c2nccs2)C1 (configuration not stated)	0	nt	nt	18µM*	29µM*	nt
Cc1cc(C)c(C)c(N=Nc2nc3ccccc3n2C)c1C	?	21%	?	23µM*	?	?
Cc1cn2c(=O)c(C(=O)N3CCN(c4ccccc4F)CC3)cnc2s1	-3	14%	15%	-8%	-8%	-52%
SMILES	IL-1B inflam inh	MCF10A rerep	BCR signal inh	DT40 TDP1 no CPT	TDP1 cell CPT	SW480 rereplic
NC(=S)N/N=C1/CCSc2ccc3ccccc3c21	-95*	?	?	2.6µM*	3.7µM*	-3%
O=C(CSc1ncnc2nc[nH]c12)c1ccc2ccccc2c1	5	28%	?	12µM*	?	4%
Cc1c(C(=O)N(Cc2ccncc2)CC2CCCO2)oc2c(F)cccc12 (configuration not stated)	6	2%	-7%	-26%	-12%	17%
Oc1ccc(O)c(Cc2nc3ccccc3s2)c1	-55*	?	?	?	?	?
C#CCOCCOCCOCCNc1nc(N2CCN(C(=O)[C@H](C(C)C)n3cc(CCO)nn3)CC2)nc(N2CCN(C(=O)[C@H]([C@@H](C)CC)n3cc(CCCCN)nn3)CC2)n1	-6	6%	0%	6%	-1%	-4%[9.22 µM]
COc1ccccc1-c1noc2ncnc(Nc3ccccc3C)c12	0	-12%	10%	15µM*	23µM*	-2%
COc1cccc(C(=O)Oc2c(CN3CCOCC3)cc(Cl)c3cccnc23)c1	102	14%	?	0.82µM*	0.73µM*	26%
O=C(O)c1ccccc1OC(C(=O)Nc1cc(Cl)cc(Cl)c1)c1ccccc1 (configuration not stated)	23	21µM*	5%	26µM*	29µM*	?
COCCNC(=O)C(=O)NCC1OCCN1S(=O)(=O)c1cc(F)ccc1F (configuration not stated)	26	0%	nt	1%	4%	-4%
CSCC[C@H](NC(=O)[C@H](Cc1ccccc1)NC[C@@H](NC[C@@H](N)CS)C(C)C)C(=O)O	nt	nt	nt	?	-24%	nt
Cc1oc(-c2ccc(Cl)cc2)nc1CN1CCCC(C(=O)NCCCN2CCCC2=O)C1 (configuration not stated)	-10	-1%	9%	8.2µM*	8.2µM*	-5%
C[C@H]1C(c2ccc(F)cc2)=NN(c2ccccc2)[C@@H]1CO	0	10µM*	-1%	-2%	18µM*	5.2µM*
COc1ccc(-n2c(=O)c(CCC(=O)N3CCC(C)CC3)nc3ccccc32)cc1	-4	1%	-1%	?	18µM*	17%
c1ccc(Nc2nc(-c3ccccc3)nc3ccccc23)cc1	-7	?	15%	0%	-16%	?
COc1cc(C(O)c2nc(-c3ccccc3C)cs2)ccc1F (configuration not stated)	4	nt	nt	?	?	nt
Cc1ccc(S(=O)(=O)c2nc(-c3ccco3)oc2N2CCC(C)CC2)cc1	-74*	?	-1%	?	?	?
CCOC(=O)c1ccc(/[N+]([O-])=C/c2ccccc2)cc1	-19	17%	-5%	?	13µM*	0%
CC(C)(C)n1nnnc1C(c1ccccc1)N1CCCN(Cc2ccc(F)cc2)CC1 (configuration not stated)	-29	nt	nt	?	?	nt
CC(C)Sc1nc(-c2ccccc2)cc(=O)[nH]1	-6	?	4%	-9%	-18%	0%
